The campaign covered roughly 99,000 compounds. About 820 (0.83%) were called active.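 The calls were made as follows: active = Z-score of -3 or lower, scaled per plate to the spread of control and sample wells; inactive = z-score above -3.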 Shown is part of a subset that was picked to be rich in actives.

Chain of Protein-tyrosine kinase 2-beta (Homo sapiens) (Q14289 whole entry, looked up): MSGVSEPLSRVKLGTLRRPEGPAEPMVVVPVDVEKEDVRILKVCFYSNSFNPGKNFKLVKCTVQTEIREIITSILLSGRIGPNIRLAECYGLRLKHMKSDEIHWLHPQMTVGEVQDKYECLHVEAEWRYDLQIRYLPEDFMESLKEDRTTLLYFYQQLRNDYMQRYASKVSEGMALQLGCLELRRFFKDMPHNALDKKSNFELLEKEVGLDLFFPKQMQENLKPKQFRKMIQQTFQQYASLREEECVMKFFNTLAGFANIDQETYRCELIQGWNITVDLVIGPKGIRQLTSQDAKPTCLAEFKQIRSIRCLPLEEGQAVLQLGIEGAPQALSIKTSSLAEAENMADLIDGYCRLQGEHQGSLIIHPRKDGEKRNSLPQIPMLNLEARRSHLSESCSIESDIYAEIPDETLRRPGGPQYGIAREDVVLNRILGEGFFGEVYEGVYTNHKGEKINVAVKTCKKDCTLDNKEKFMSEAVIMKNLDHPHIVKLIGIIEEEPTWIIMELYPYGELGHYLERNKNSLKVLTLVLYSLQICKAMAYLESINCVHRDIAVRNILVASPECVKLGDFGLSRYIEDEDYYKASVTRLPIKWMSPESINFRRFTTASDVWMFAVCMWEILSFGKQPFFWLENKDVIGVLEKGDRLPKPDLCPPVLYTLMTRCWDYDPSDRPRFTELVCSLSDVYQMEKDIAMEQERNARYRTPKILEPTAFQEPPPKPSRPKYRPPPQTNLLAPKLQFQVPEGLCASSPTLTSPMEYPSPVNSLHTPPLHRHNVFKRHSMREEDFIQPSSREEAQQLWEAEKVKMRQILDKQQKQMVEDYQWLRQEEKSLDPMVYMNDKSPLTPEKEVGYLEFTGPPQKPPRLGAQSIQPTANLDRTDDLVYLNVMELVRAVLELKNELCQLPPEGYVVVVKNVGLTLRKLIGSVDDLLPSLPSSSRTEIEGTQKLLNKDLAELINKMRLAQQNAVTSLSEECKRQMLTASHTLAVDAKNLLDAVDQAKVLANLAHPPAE

The test has as its target Protein-tyrosine kinase 2-beta (Homo sapiens) (UniProt Q14289). Put plainly: antagonists of Pyk2 self-association, primary screen, Q293 cells, FERM NanoBiT luminescence, HTS (AID 1347419).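 Also: the deposit names both 25 µM and 10 µM; negative z-score means lost luminescence so less FERM oligomerization.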 Also on record: dose or concentration left out as unconfirmed. To be noted: active compounds read low.
Take `CN(C)c1ccc(/C=C2\NC(=S)N(Cc3ccccc3)C2=O)cc1`: the z-score is -3.38 (active).

`CCSc1nc(-c2ccc(OC)cc2)cc(-c2ccc(OC)cc2)c1C#N`: the z-score was -1.07 (inactive).

In the case of `CCN(CC)CC(=O)c1c[nH]c2ccc(OC)cc12`, the z-score was -0.09 (inactive).

Take `COc1cc(C(=O)NC(=S)NCc2ccco2)cc(OC)c1OC`: the z-score was 0.39 (inactive).

Regarding `COc1ccc(-c2cn(-c3ccc(OC)cc3)c(=S)[nH]2)cc1`, the z-score is 0.64 (inactive).

Take `CCN1CCCC1CNc1ncnc2c1[nH]c1ccc(F)cc12` (configuration not stated): the z-score was 1.26 (inactive).

In the case of `O=C(CN(c1ccc2c(c1)OCCO2)S(=O)(=O)c1ccccc1)Nc1ccc2c(c1)OCO2`, the z-score was -3.19 (active).

For `CCCCC(NS(=O)(=O)c1ccc(C)cc1)C(=O)Oc1ccc2c3c(c(=O)oc2c1)CCC3` (configuration not stated), the z-score is -1.42 (inactive).

For `CCCN1C2=C(C(=O)CCC2)C(c2ccc(O)c(Br)c2)C2=C1CCCC2=O`, the z-score is -3.69 (active).

For `COC(=O)c1ccccc1NC(=O)c1ccccc1NS(C)(=O)=O`, the z-score was 0.05 (inactive).

Regarding `COc1ccc(CC(=O)Nc2cc(S(=O)(=O)N3CCCCC3)ccc2N2CCN(C)CC2)cc1`, the z-score was 0.23 (inactive).

Take `Cc1nn(-c2ccccc2)c(C)c1C(=O)OCC(=O)NC(=O)NC1CCCCC1`: the z-score is -3.49 (active).

Take `Cc1cccc(Nc2ccccc2C(=O)NCc2ccco2)c1C`: the z-score was -0.62 (inactive).

Take `Cc1[nH]c(=O)c(C(=O)/C=C/c2ccccc2)c2c1CCCC2`: the z-score was -3.31 (active).

For the molecule `Cc1ccc(NC(=O)CC2C(=O)N(Cc3ccccc3)C(=S)N2NC(=O)c2cccc(F)c2)c(C)c1` (configuration not stated), the z-score is -1.13 (inactive).

For `COC(=O)c1cn(-c2ccccc2)nc1-c1cccnc1`, the z-score is -0.5 (inactive).

Turning to `CC(C)(C)n1nnnc1C(c1ccc(F)cc1)N1CCN(Cc2ccc3c(c2)OCO3)CC1` (configuration not stated), the z-score is -0.6 (inactive).

As to `CCc1ccc(C2N3CC4([N+](=O)[O-])CN2CC([N+](=O)[O-])(C3)C4(C)C)cc1` (configuration not stated), the z-score is 0.28 (inactive).

With `CCOc1ccc(Br)cc1S(=O)(=O)Nc1cccc(S(=O)(=O)N(CC)CC)c1`, the z-score is 1.18 (inactive).

`Cc1ccc(C(=O)Cc2nnc(C)s2)cc1`: the z-score is 0.12 (inactive).

In the case of `CC(C)CN(C(=O)CN1CCN(S(=O)(=O)c2ccccc2)CC1)c1c(N)n(CC(C)C)c(=O)[nH]c1=O`, the z-score is 0.05 (inactive).

On to `CCCC(C)C(=O)OCC(=O)Nc1c(Br)cc(C)cc1Br` (configuration not stated), for which the z-score is 1.59 (inactive).

On to `CCOC(=O)c1cc(-c2nnc(-c3cc(OC)c(OC)c(OC)c3)o2)c(C)nc1C`, for which the z-score is 0.08 (inactive).

On to `CCn1c(SCC(=O)Nc2ccc(C)cc2)nc2nc3c(cc2c1=O)CCCC3`, for which the z-score is -2.19 (inactive).

Consider `C=CCn1c(SCc2cccc(F)c2)nc2cc(C(=O)N3CCC(C(N)=O)CC3)ccc2c1=O`, for which the z-score is -1.07 (inactive).

`O=C(NC(=S)NC1CCSC1=O)c1ccccc1F` (configuration not stated): the z-score was 2.45 (inactive).

With `COC(=O)c1sccc1NC(=O)c1cc(OC)c(OC)c(OC)c1`, the z-score is -0.79 (inactive).

The values above are taken from PubChem BioAssay AID1347419 (Sanford-Burnham Center for Chemical Genomics, 2020).
